# Source: PubChem BioAssay (NCATS)
# Where “and” joins values, the source holds several entries; their conditions need not be identical. Equal entries are not always repeated. Results filed as inconclusive are left out. Entries that show only a call come without a potency. Calls of active or inactive are those of the source. Unless noted, the call rests on the fitted dose curve.
# How the values were obtained:
# [1] = qHTS for Inhibitors of the Functional Ribonucleoprotein Complex (vRNP) of Lassa (LASV) Arenavirus: LASV Primary Screen - GLuc reporter signal (AID 1347082; calls by dose curve; tested in HEK293 reporter line; further: nearly all actives have a fitted effect of over 60% in size; further: potency means the concentration at half of the fitted maximal effect)
# [2] = Cytotoxicity counterscreen for inhibitors of SARS-CoV-2 cell entry (AID 1645845); further: nearly all actives have a fitted effect of over 50% in size
# In short: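 Expi293F/hACE2 cells seeded overnight; cpd pin-transferred in DMSO, 1 h preincubation, + media, 48 h 37 C 5% CO2; ATPLite 1step luminescence; normalized to cells and no cells.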
# [3] = Primary qHTS to identify inhibitors of SARS-CoV-2 cell entry (AID 1645846); settings: activity change, negative = inhibition: at 57.1 µM (top of the series) unless noted; further: nearly all actives have a fitted effect of over 45% in size; further: potency means the concentration at half of the fitted maximal effect
# In short: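 Data are normalized to wells receiving SARS-CoV-2-S pseudoparticles and those given bald particles. Entry signal was luciferase luminescence in stable hACE2 Expi293F cells, 48 hr post-infection, after 1 hr compound pretreatment.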
# CRL-7250 = normal cell line; assay: qHTS assay to identify novel small-molecules to repurpose for Merkel cell carcinoma treatment (AID 1296009; active means well fitted curve in the direction sought with a large enough effect; an effect the other way counts as inactive or inconclusive; further: nearly all actives have a fitted effect of over 60% in size); settings: MCC and control cell lines, CellTiter-Glo viability, 72 h; series mostly up to 92 µM
# In short: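 Cells exposed to NPC (8-point) and MIPE (11-point) compound dilutions for 72 hr at 37 degree celsius; viability read by CellTiter-Glo luminescence, normalized to no-cell and DMSO in-plate controls.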
# [4] = target: Nucleoprotein (Lymphocytic choriomeningitis virus (strain Armstrong)) (UniProt P09992); assay: qHTS for Inhibitors of the Functional Ribonucleoprotein Complex (vRNP) of Lymphocytic Choriomeningitis Arenaviruses (LCMV): LCMV Primary Screen - GLuc reporter signal (AID 1347086); further: nearly all actives have a fitted effect of over 70% in size; further: potency means the concentration at half of the fitted maximal effect
# Chain of Nucleoprotein (Lymphocytic choriomeningitis virus (strain Armstrong)) (P09992 whole entry, looked up): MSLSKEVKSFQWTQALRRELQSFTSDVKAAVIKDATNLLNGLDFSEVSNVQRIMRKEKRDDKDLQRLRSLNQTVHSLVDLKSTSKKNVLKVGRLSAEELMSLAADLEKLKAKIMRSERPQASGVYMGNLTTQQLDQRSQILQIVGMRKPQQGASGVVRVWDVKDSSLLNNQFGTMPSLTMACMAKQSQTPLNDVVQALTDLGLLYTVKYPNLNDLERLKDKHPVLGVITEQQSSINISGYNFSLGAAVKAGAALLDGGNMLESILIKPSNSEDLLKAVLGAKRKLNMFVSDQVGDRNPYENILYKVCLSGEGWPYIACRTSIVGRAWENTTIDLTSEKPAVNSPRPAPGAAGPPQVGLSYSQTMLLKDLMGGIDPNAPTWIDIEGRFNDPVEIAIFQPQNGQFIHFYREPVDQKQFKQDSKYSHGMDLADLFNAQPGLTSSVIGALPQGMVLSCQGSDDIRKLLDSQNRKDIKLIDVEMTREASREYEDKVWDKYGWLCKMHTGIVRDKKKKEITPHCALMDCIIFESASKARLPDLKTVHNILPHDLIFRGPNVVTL
# [5] = qHTS profiling of the MIPE4 collection as inhibitors of Plasmodium falciparum (3D7) proliferation (AID 743344; call rule not given here); settings: P. falciparum 3D7 in erythrocytes, SYBR Green DNA fluorescence, 72 h; at 28.5 µM (top of the series) unless noted
# In short: (§1)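 Erythrocytes infected with P. falciparum (0.3% parasitemia, 2.5% hematocrit) incubated with compounds 72 h at 37 C, 5% CO2. Lysis with saponin/Triton buffer containing SYBR Green I, overnight at room temperature in the dark; DNA fluorescence (485/535 nm) normalised to 0.29 uM artemisinin and DMSO.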
# [6] = qHTS profiling of the MIPE4 collection as inhibitors of Plasmodium falciparum (DD2) proliferation (AID 743345; call rule not given here); settings: P. falciparum Dd2 in erythrocytes, SYBR Green DNA, 72 h; at 28.5 µM (top of the series) unless noted
# In short: as §1
# [7] = qHTS profiling of the MIPE4 collection as inhibitors of Plasmodium falciparum (DD2) proliferation (Rep 2) (AID 743346; call rule not given here); settings: P. falciparum Dd2 in erythrocytes, SYBR Green DNA, 72 h; at 28.5 µM (top of the series) unless noted
# In short: as §1
# [8] = qHTS for Inhibitors of the Functional Ribonucleoprotein Complex (vRNP) of Lassa (LASV) Arenavirus: Viability assay - alamar blue signal for LASV Primary Screen (AID 1347083; calls by dose curve; tested in HEK293 reporter line; further: nearly all actives have a fitted effect of over 80% in size; further: potency means the concentration at half of the fitted maximal effect)
# [9] = qHTS for Inhibitors of the Functional Ribonucleoprotein Complex (vRNP) of Lymphocytic Choriomeningitis Arenaviruses (LCMV): Viability assay - alamar blue signal for LCMV Primary Screen (AID 1347085; calls by dose curve; tested in HEK293 reporter line; further: nearly all actives have a fitted effect of over 80% in size; further: potency means the concentration at half of the fitted maximal effect)
# [10] = target: Alpha-galactosidase (Coffea arabica) (UniProt Q42656); assay: Counterscreen for Glucocerebrosidase Inhibitors: qHTS Assay for Coffee Bean alpha-Galactosidase at pH 4.5 (AID 957; active means well fitted curve in the direction sought with a large enough effect; an effect the other way counts as inactive or inconclusive)
# Chain of Alpha-galactosidase (Coffea arabica) (Q42656 whole entry, looked up): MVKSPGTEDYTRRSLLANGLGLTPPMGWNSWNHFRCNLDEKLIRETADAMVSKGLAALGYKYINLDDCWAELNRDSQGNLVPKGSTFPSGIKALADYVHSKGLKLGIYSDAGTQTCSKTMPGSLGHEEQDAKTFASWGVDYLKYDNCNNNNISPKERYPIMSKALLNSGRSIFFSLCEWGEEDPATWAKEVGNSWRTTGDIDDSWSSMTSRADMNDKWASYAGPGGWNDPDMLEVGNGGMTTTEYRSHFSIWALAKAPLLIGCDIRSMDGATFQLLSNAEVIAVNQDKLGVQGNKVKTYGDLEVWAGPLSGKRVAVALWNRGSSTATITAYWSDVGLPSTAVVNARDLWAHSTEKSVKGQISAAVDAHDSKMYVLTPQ
# In short: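 Green coffee bean enzyme (2 nM final) was incubated with compounds (0.7 nM to 77 uM) and 4-methylumbelliferyl alpha-D-galactopyranoside (80 uM final) in 50 mM citric acid, 0.005% Tween-20, pH 4.5, 20 min at room temperature; AC50 from Hill fits.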
# [11] = target: Alpha-galactosidase (Coffea arabica) (UniProt Q42656); assay: Counterscreen for Glucocerebrosidase Inhibitors: qHTS Assay for Coffee Bean alpha-Galactosidase at pH 5.9 (AID 998; active means well fitted curve in the direction sought with a large enough effect; an effect the other way counts as inactive or inconclusive)
# In short: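 Green coffee bean enzyme (2 nM final) was incubated with compounds (0.7 nM–77 uM) and 4-methylumbelliferyl alpha-D-galactopyranoside (80 uM) in citrate buffer pH 5.9, 20 min at room temperature. High-pH stop; fluorescence 365/440 nm; AC50 from Hill fits.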
# [12] = Confirmatory qHTS to identify inhibitors of SARS-CoV-2 cell entry (AID 1645844); further: potency means the concentration at half of the fitted maximal effect; nearly all actives have a fitted effect of over 45% in size
# In short: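 HEK293-ACE2 cells (Expi293F stably expressing human ACE2) were pretreated with compounds for 1 hr at 37C, then infected with MLV-based particles carrying Wuhan-Hu-1 spike (C-terminal 19-aa truncation). Luciferase luminescence read after 48 hr; normalized to spike PP (100%) and bald PP (0%).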
# [13] = VSVG counterscreen qHTS to identify inhibitors of SARS-CoV-2 cell entry (AID 1645847); further: potency means the concentration at half of the fitted maximal effect; nearly all actives have a fitted effect of over 65% in size
# In short: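 Counterscreen using VSV-G (not spike) pseudotyped MLV particles on ACE2-expressing Expi293F cells after 1 h compound preincubation; infection ran 48 h at 37 °C. Data normalized to VSV-G PP and bald-PP wells.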
# [14] = qHTS profiling of the MIPE4 collection as inhibitors of Plasmodium falciparum (HB3) proliferation (AID 743347; call rule not given here); settings: P. falciparum HB3 in erythrocytes, SYBR Green DNA, 72 h; at 28.5 µM (top of the series) unless noted
# In short: as §1
# [15] = target: Bile acid receptor (Homo sapiens) (UniProt Q96RI1); assay: qHTS assay for small molecule agonists of farnesoid X receptor signaling (AID 588527); settings: HEK293T FXR-UAS-bla, beta-lactamase ratio, 16 h; activation: stronger effect = higher value
# Chain of Bile acid receptor (Homo sapiens) (Q96RI1 whole entry, looked up): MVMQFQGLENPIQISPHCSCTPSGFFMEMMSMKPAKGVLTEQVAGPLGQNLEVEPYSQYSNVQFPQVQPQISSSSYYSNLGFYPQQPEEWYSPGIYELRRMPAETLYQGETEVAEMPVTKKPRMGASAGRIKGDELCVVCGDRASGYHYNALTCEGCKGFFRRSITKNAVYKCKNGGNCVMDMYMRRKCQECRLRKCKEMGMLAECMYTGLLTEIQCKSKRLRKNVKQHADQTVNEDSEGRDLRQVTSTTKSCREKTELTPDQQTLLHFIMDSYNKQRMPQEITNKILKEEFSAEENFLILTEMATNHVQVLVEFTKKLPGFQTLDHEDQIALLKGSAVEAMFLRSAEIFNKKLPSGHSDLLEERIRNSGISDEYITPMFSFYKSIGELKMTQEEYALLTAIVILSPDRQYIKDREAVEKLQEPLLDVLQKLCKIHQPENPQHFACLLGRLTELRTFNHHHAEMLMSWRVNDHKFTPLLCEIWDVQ
# In short: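 Quantitative HTS used FXR-UAS-bla HEK293T cells with 16 h compound incubation at 37 C. EC50 values came from concentration-response curves normalized to chenodeoxycholic acid.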
# [16] = Confirmatory qHTS for VERO E6 Cytotoxicity Assay: Counterscreen for SARS-CoV-2 CPE Assay (AID 1508605); further: nearly all actives have a fitted effect of over 60% in size
# [17] = Confirmatory qHTS for activators (rescue) of SARS-CoV-2 Cytopathic Effect (CPE) (AID 1508606); further: potency means the concentration at half of the fitted maximal effect; nearly all actives have a fitted effect of over 70% in size
smiles,measurement,setting,value
CNC(=O)c1ccc(N2C(=S)N(c3cnc(C#N)c(C(F)(F)F)c3)C(=O)C23CCC3)cc1F,Potency,[1],21.7 µM (active)
same,Potency,[2],inactive
same,"activity change, negative = inhibition",[3],-16.7%
same,Potency,CRL-7250,inactive
CS(=O)(=O)c1ccc(-c2cnc(N)c(C(=O)Nc3ccccc3)n2)cc1,Potency,[1],inactive
same,Potency,[4],inactive
same,Potency,[2],inactive
same,"activity change, negative = inhibition",[3],-1.17%
same,Potency,CRL-7250,inactive
NC(=O)c1cccc(-c2cccc(OC(=O)NC3CCCCC3)c2)c1,"parasite growth, % of DMSO control",[5],81%
same,"parasite growth remaining, % of DMSO control (lower = more inhibition)",[6],98%
same,"parasite growth, % of control (lower = inhibition)",[7],37.9%
same,Potency,[8],4.32 µM (active)
same,Potency,[9],8.63 µM (active)
same,Potency,[4],6.85 µM (active)
same,Potency,[2],inactive
same,Potency,CRL-7250,inactive
Nc1ncnc2c1ncn2[C@@H]1O[C@@H](CO)[C@H](O)[C@H]1O,Potency,[1],inactive
same,Potency,[8],inactive
same,Potency,[4],inactive
same,Potency,CRL-7250,inactive
CN(C)CC[C@H](c1ccc(Cl)cc1)c1ccccn1,outcome,[10],inactive
same,outcome,[11],inactive
same,Potency,[1],inactive
same,Potency,[9],inactive
same,Potency,[4],inactive
same,Potency,CRL-7250,inactive
Nc1ccc(C(=O)Nc2cccc(-c3nc(N4CCOCC4)c4oc5ncccc5c4n3)c2)cn1,Potency,[1],inactive
same,Potency,[8],1.22 µM (active)
same,Potency,[9],0.968 µM (active)
same,Potency,[12],0.192 µM (active)
same,Potency,[3],0.891 µM (active)
same,Potency,[13],0.0048 µM (active)
same,Potency,CRL-7250,inactive
C[C@@H]1[C@H](C)CC[C@]2(C(=O)O)CC[C@]3(C)C(=CC[C@@H]4[C@@]5(C)CC[C@H](O)C(C)(C)[C@H]5CC[C@]43C)[C@@H]12,Potency,[1],inactive
same,Potency,[8],35.2 µM (active)
same,Potency,[4],inactive
same,Potency,CRL-7250,inactive
COc1ccc(-c2cc(=O)c3c(O)cc(O)cc3o2)cc1O,Potency,[1],24.3 µM (active)
same,Potency,[4],24.3 µM (active)
same,Potency,[2],inactive
same,Potency,[3],inactive
same,Potency,CRL-7250,inactive
OC1CCC(Nc2ncc3nc(Nc4c(F)cc(F)cc4F)n([C@@H]4CCOC4)c3n2)CC1 (some centres undefined),Potency,[1],inactive
same,Potency,[8],24.3 µM (active)
same,Potency,[9],21.7 µM (active)
same,Potency,[2],inactive
same,Potency,[3],inactive
same,Potency,CRL-7250,inactive
O=C1NC(=O)C(=Cc2cccc(C(F)(F)F)c2)S1,Potency,[8],13.7 µM (active)
same,Potency,CRL-7250,inactive
C[C@](Cc1c[nH]c2ccccc12)(NC(=O)OC1C2CC3CC(C2)CC1C3)C(=O)NC[C@H](NC(=O)CCC(=O)O)c1ccccc1 (some centres undefined),Potency,[1],inactive
same,Potency,[4],inactive
same,Potency,[2],inactive
same,Potency,[3],inactive
same,Potency,CRL-7250,inactive
CC1(C)CC(O)CC(C)(C)N1[O],"parasite growth, % of DMSO control",[5],99.3%
same,"parasite growth remaining, % of DMSO control (lower = more inhibition)",[6],97.3%
same,"parasite growth, % of control (lower = inhibition)",[7],73%
same,"growth, % of control",[14],60.2%
same,Potency,[1],inactive
same,Potency,[8],inactive
same,Potency,[4],inactive
same,Potency,CRL-7250,inactive
CN(CC(=O)N(Cc1ccc(C2CCCCC2)cc1)c1ccc(C(=O)O)c(O)c1)S(=O)(=O)c1c(F)c(F)c(F)c(F)c1F,Potency,[1],inactive
same,Potency,[8],27.3 µM (active)
same,Potency,[4],inactive
same,Potency,[2],inactive
same,"activity change, negative = inhibition",[3],-15.1%
same,Potency,CRL-7250,inactive
O=c1c(O)c(-c2ccc(O)cc2)oc2cc(O)cc(O)c12,activation,[15],0.454% (inactive) and 2.54% (inactive)
same,Potency,[1],inactive
same,Potency,[8],inactive
same,Potency,[4],inactive
same,Potency,[2],inactive
same,Potency,[3],inactive
same,Potency,CRL-7250,inactive
COc1ccc2c(c1)c(C1=C(c3c[nH]c4ccccc34)C(=O)NC1=O)cn2CCCN(C)C,Potency,[8],0.485 µM (active)
same,Potency,CRL-7250,inactive
CCOc1ccccc1OCCNC(C)Cc1ccc(OC)c(S(N)(=O)=O)c1 (centres undefined),Potency,[1],inactive
same,Potency,[8],inactive
same,Potency,[4],inactive
same,Potency,CRL-7250,inactive
O=C(O)c1ccc(Nc2ncc3c(n2)-c2ccc(Cl)cc2C(c2c(F)cccc2F)=NC3)cc1,Potency,[1],inactive
same,Potency,[8],10.9 µM (active)
same,Potency,[4],inactive
same,Potency,[12],0.242 µM (active)
same,Potency,[2],inactive
same,Potency,[13],1.08 µM (active)
same,Potency,CRL-7250,inactive
Cc1ccc2c(c1)c1c(n2CCc2ccc(C)nc2)CCN(C)C1,Potency,[1],inactive
same,Potency,[4],inactive
same,Potency,CRL-7250,inactive
NC1=N[C@@]2(c3cc(NC(=O)c4ccc(F)cn4)ccc3F)COC[C@@H]2CS1,Potency,[8],17.2 µM (active)
same,Potency,[9],19.3 µM (active)
same,Potency,CRL-7250,inactive
Nc1ncnc2c1c(-c1cccc(OCc3ccccc3)c1)cn2C1CC(CN2CCC2)C1 (centres undefined),Potency,[1],inactive
same,Potency,[8],inactive
same,Potency,[4],inactive
same,Potency,[2],inactive
same,Potency,CRL-7250,inactive
COc1cc(N2CCC(C(N)=O)CC2)ccc1Nc1nc(N)c(Cl)c(Nc2ccccc2S(=O)(=O)C(C)C)n1,Potency,[8],12.2 µM (active)
same,Potency,[9],1.72 µM (active)
same,Potency,[4],0.769 µM (active)
same,Potency,CRL-7250,inactive
COc1cccc([C@@H](C)NCCCc2ccccc2Cl)c1,Potency,[1],inactive
same,Potency,[8],inactive
same,Potency,[4],inactive
same,Potency,[16],inactive
same,Potency,[17],10 µM (active)
same,Potency,[2],inactive
same,Potency,[3],22.4 µM (active)
same,Potency,CRL-7250,inactive
COc1cc(F)c(C(C)C)cc1-c1ccc(C(F)(F)F)cc1CN1C(=O)O[C@H](c2cc(C(F)(F)F)cc(C(F)(F)F)c2)[C@@H]1C,Potency,[1],inactive
same,Potency,[8],0.0273 µM (active)
same,Potency,[9],0.0193 µM (active)
same,Potency,[2],inactive
same,"activity change, negative = inhibition",[3],-5.3%
same,Potency,CRL-7250,inactive
